Experiment in all cases: NCI-60 one-dose screen, 48 h (100 = growth as untreated, 0 = no growth, -100 = all killed)
Holding throughout (conditions): 10 µM unless noted

The subject of experiment [1] is T-47D breast.
The test system of experiment [2] is BT-549 breast.
The test system of experiment [3] is MDA-MB-435 melanoma.
The subject of experiment [4] is SW-620 colon.
Experiment [5] deals with MCF7 breast.
Experiment [6] has as its system HCT-116 colon.
For experiment [7], the system named is HCC-2998 colon.
The subject of experiment [8] is KM12 colon.

About 83,000 compounds went through this panel and 20% of them were active in at least one assay; those are over-represented in the sample as a whole.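 For each line, cells grew in 96-well plates with the test compound present at a single concentration for 48 hours.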 A number with no mark means an inactive call. Active and inactive are the calls of the source. The calls were made as follows: active = growth percent below 10; inactive = the rest.

Regarding `Cc1ccc(NC(=O)c2sc3nc(C)c(Br)c(C)c3c2N)cc1`, the growth is 61.9% in experiment [1]; 79.7% in experiment [2]; 81.8% in experiment [3]; 78.3% in experiment [4]; 59.1% in experiment [5]; 72.6% in experiment [6]. Besides, the growth in experiment [7] is 92.1%.

For `O=c1c2ccccc2n2cnc3ccc(Cl)c1c32`, the growth is 54.4% in experiment [1]; 75.4% in experiment [2]; 90.5% in experiment [3]; 79.2% in experiment [4]; 75% in experiment [5]; 65.7% in experiment [6]. The growth in experiment [7] was 103%.

In the case of `COc1cc(OCc2cccc(Br)c2C)cc(OC)c1C=O`, the growth is 37.8% in experiment [1]; 70.9% in experiment [2]; 87.8% in experiment [3]; 88.6% in experiment [4]; 63.9% in experiment [5]; 68% in experiment [6]. The growth in experiment [7] was 96.5%.

Take `CCCCCCC12CCC(=O)N1CCc1cncn12` (centres undefined): the growth in experiment [1] is 91.9%; in experiment [2], 114%; in experiment [3], 105%; in experiment [4] it was 102%; in experiment [5] it was 94.8%; in experiment [6], 106%. In experiment [7], the growth was 108%.

Regarding `O=C1/C(=C/c2ccccc2O)CC/C1=C\c1ccccc1O`, the growth in experiment [1] was 47.3%; in experiment [2], 2% (active); in experiment [3] it was 26.4%; in experiment [4], 55.1%; in experiment [5] it was 24.3%; in experiment [6] it was 16.7%. Also, the growth was 104% in experiment [7] and 75.7% in experiment [8].

Consider `CCOC(=O)NC(C)C`, for which the growth in experiment [1] was 100%; in experiment [2], 116%; in experiment [3] it was 111%; in experiment [4], 111%; in experiment [5] it was 106%; in experiment [6], 98.4%. Also, the growth is 103% in experiment [7] and 112% in experiment [8].

For `COc1cc2c(cc1OCCCN1CCN(CCCOc3cc4c(cc3OC)C(=O)N3CC(F)(F)C[C@H]3C=N4)CC1)N=C[C@@H]1CC(F)(F)CN1C2=O`, the growth was 34.5% in experiment [1]; -7.9% (active) in experiment [2]; 69% in experiment [3]; -0.878% (active) in experiment [4]; 25.5% in experiment [5]; 62% in experiment [6]. Also, the growth is 60.5% in experiment [7] and 62.3% in experiment [8].

On to `N=C(N)c1ccc(-c2ccc(-c3ccc(Cl)cc3Cl)s2)cc1`, for which the growth is 47.2% in experiment [1]; 100% in experiment [2]; -2.28% (active) in experiment [3]; -52.1% (active) in experiment [4]; -65.4% (active) in experiment [5]; -60.1% (active) in experiment [6]. Besides, the growth in experiment [7] is -65.9% (active); in experiment [8], -87.3% (active).

For `CCCCCOC(=O)c1c(C)[nH]c(/C=C2\N=C(c3ccc[nH]3)C=C2OC)c1C`, the growth in experiment [1] was -42.5% (active); in experiment [2], 2.11% (active); in experiment [3] it was -16.9% (active); in experiment [4], -1.61% (active); in experiment [5] it was -61.2% (active); in experiment [6] it was -85.7% (active). In addition, the growth in experiment [7] was -20.1% (active); in experiment [8], -13.6% (active).

`CCOC(=O)[C@@H]1CSC(CC)=C(C(=O)O)N1`: the growth in experiment [1] was 87.3%; in experiment [2] it was 101%; in experiment [3], 109%; in experiment [4] it was 105%; in experiment [5] it was 108%; in experiment [6], 94.1%. Also, the figures for the growth in experiment [7] and in experiment [8] were 111% and 114%, respectively.

Turning to `C=CCn1c(SCC(=O)Nc2ccc(C(=O)/C=C/c3ccc(Cl)cc3)cc2)nnc1-c1ccc(Br)cc1`, the growth in experiment [1] is 88.9%; in experiment [2] it was 87.4%; in experiment [3], 26.9%; in experiment [4], 82.5%; in experiment [5], 13.4%; in experiment [6], -80.4% (active). The growth in experiment [7] was 93.8%; in experiment [8], 69.9%.

As to `Cc1c2cnccc2c(C)c2c1c1cc(C#N)ccc1n2C`, the growth in experiment [1] was -1.04% (active); in experiment [2], -62% (active); in experiment [3], -57.6% (active); in experiment [4], -0.262% (active); in experiment [5] it was -12.2% (active); in experiment [6], -22.9% (active). Besides, the values for the growth in experiment [7] and in experiment [8] were -68.7% (active) and 2.89% (active), respectively.

With `O=C1c2ccccc2-c2c1c1c(=O)[nH]c3ccccc3c1n2Cc1ccccc1`, the growth in experiment [1] was 62.6%; in experiment [2] it was 29.5%; in experiment [3], 71.1%; in experiment [4], 79.8%; in experiment [5] it was 56.5%; in experiment [6], 41%. For the same molecule, the results for the growth in experiment [7] and in experiment [8] were 55.4% and 71.2%, respectively.

As to `O=CN1N=C(c2cccc(Nc3ccnc4cc(Cl)ccc34)c2)CC1c1ccccc1` (centres undefined), the growth was 45.5% in experiment [1]; 35.7% in experiment [2]; -34.4% (active) in experiment [3]; 34.2% in experiment [4]; 19.3% in experiment [5]; 7.26% (active) in experiment [6]. Further, the results for the growth in experiment [7] and in experiment [8] were 12.4% and 19.7%, respectively.

For the molecule `Clc1ccc2c(NC3CCC(N4CCOCC4)CC3)ccnc2c1` (centres undefined), the growth in experiment [1] was 58%; in experiment [2], 67.4%; in experiment [3], 86.3%; in experiment [4] it was 85.4%; in experiment [5] it was 63.7%; in experiment [6], 47%. The results for the growth in experiment [7] and in experiment [8] were 77.8% and 96.4%, respectively.

Take `N#Cc1c(-c2ccccc2)cc(-c2ccc(Nc3nc(Nc4ccc(Cl)cc4)nc(Nc4ccc(Cl)cc4)n3)cc2)nc1N`: the growth was -39.5% (active) in experiment [1]; -68.1% (active) in experiment [2]; -34.4% (active) in experiment [3]; -39.2% (active) in experiment [4]; 22% in experiment [5]; 4.99% (active) in experiment [6]. The growth in experiment [7] is -14.3% (active); in experiment [8], 50.1%.

`Cn1c(=O)c2nc(/C=C/c3ccccc3)c(=O)[nH]c2n(C)c1=S`: the growth was 104% in experiment [1]; 110% in experiment [2]; 103% in experiment [3]; 98.9% in experiment [4]; 93.9% in experiment [5]; 105% in experiment [6]. In addition, the growth was 106% in experiment [7] and 104% in experiment [8].

Consider `N#C/C(=C\c1c(-c2ccccc2)[nH]c2ccccc12)C(N)=O`, for which the growth is 83.7% in experiment [1]; 95.6% in experiment [2]; 15.7% in experiment [3]; 56.9% in experiment [4]; 50.4% in experiment [5]; 76.9% in experiment [6]. The growth was 78.9% in experiment [7] and 47.9% in experiment [8].

For `CC(C)Cn1cnc2c(=O)[nH]c(N)nc21`, the growth is 85.3% in experiment [1]; 98.5% in experiment [2]; 109% in experiment [3]; 106% in experiment [4]; 86.7% in experiment [5]; 101% in experiment [6]. Further, the growth was 104% in experiment [7] and 106% in experiment [8].

Consider `Cc1cc(C(=O)O)c(C)n1-c1cccc(C(=O)O)c1`, for which the growth is 84.1% in experiment [1]; 83.3% in experiment [2]; 100% in experiment [3]; 44.6% in experiment [4]; 61.2% in experiment [5]; 35.3% in experiment [6]. For the same molecule, the values for the growth in experiment [7] and in experiment [8] were 101% and 97.8%, respectively.

With `COc1ccc(-c2nc3c(ncc4ccc(=O)[nH]c43)s2)cc1`, the growth in experiment [1] was 78.7%; in experiment [2], 86.4%; in experiment [3], 80.6%; in experiment [4], 66.5%; in experiment [5], 62.5%; in experiment [6] it was 79.2%. For the same molecule, the values for the growth in experiment [7] and in experiment [8] were 91% and 64.8%, respectively.

With `Nc1[nH]n2cc(-c3ccccc3)nc2c1N=Nc1ccc(S(N)(=O)=O)cc1`, the growth in experiment [1] is 42.8%; in experiment [2], 59.5%; in experiment [3] it was 28.9%; in experiment [4], 26.1%; in experiment [5], 45.5%; in experiment [6], 22.6%. Also, the growth in experiment [7] is 45.5%; in experiment [8], 33.3%.

Turning to `COC(=O)c1nc(-c2ccc(C)cc2)oc1S(=O)(=O)c1cccc(OC)c1`, the growth in experiment [1] is 90%; in experiment [2] it was 70.6%; in experiment [3], 100%; in experiment [4] it was 65.5%; in experiment [5], 95.6%; in experiment [6] it was 61.6%. Also, the growth was 103% in experiment [7] and 93.5% in experiment [8].

As for `COc1ccc2[nH]c(C(=O)N3CCN(C(=O)OCc4ccc5c(Cl)cc(Cl)c(O)c5n4)CC3)cc2c1`, the growth in experiment [1] was -57.5% (active); in experiment [2] it was -69.3% (active); in experiment [3], -91% (active); in experiment [4], -81.9% (active); in experiment [5], -55.7% (active); in experiment [6], -92.2% (active). The growth was -86.7% (active) in experiment [7] and -62.3% (active) in experiment [8].

For the molecule `CCCCCCCC[C@@H]1N[C@@H](C(=O)OC)Cc2c1[nH]c1ccccc21`, the growth is 92.7% in experiment [1]; 105% in experiment [2]; 99.8% in experiment [3]; 94.6% in experiment [4]; 92% in experiment [5]; 95.7% in experiment [6]. Also, the results for the growth in experiment [7] and in experiment [8] were 107% and 99.7%, respectively.

As for `N#Cc1ccc2c(c1)C(=O)c1c-2n(CCCN)c(=O)c2cc([N+](=O)[O-])ccc12`, the growth in experiment [1] was -78.6% (active); in experiment [2], -100% (active); in experiment [3] it was -86.3% (active); in experiment [4], -100% (active); in experiment [5], -74.8% (active); in experiment [6], -100% (active). Also, the results for the growth in experiment [7] and in experiment [8] were -100% (active) and -98% (active), respectively.

`CC(C)(Sc1cc(C(C)(C)C)c(OC(=O)CCCC(=O)O)c(C(C)(C)C)c1)Sc1cc(C(C)(C)C)c(OC(=O)CCCC(=O)O)c(C(C)(C)C)c1`: the growth in experiment [1] was 49.5%; in experiment [2], 39.8%; in experiment [3] it was 27.8%; in experiment [4], 41.4%; in experiment [5], 30%; in experiment [6], 15.9%. In addition, the growth in experiment [7] is 22.1%; in experiment [8] it was 10.9%.

`COC(=O)c1c2c(c(C)[n+]([O-])c1C)C(=O)C(NCc1cccc(OC)c1)=CC2=O`: the growth was 11.5% in experiment [1]; 57.5% in experiment [2]; -70.6% (active) in experiment [3]; 7.85% (active) in experiment [4]; 0.247% (active) in experiment [5]; 1.61% (active) in experiment [6]. The results for the growth in experiment [7] and in experiment [8] were 22.3% and 22%, respectively.

As to `O=C(CN1C(=O)S/C(=C\c2ccccc2)C1=O)Nc1ncc(Cc2ccccc2Cl)s1`, the growth in experiment [1] was 88.1%; in experiment [2] it was 113%; in experiment [3], 93.6%; in experiment [4] it was 105%; in experiment [5] it was 92.7%; in experiment [6] it was 94.5%. Moreover, the growth in experiment [7] is 105%; in experiment [8], 102%.

As to `COc1ccc(-c2noc(C(=O)O)c2-c2cc(OC)c(OC)c(OC)c2)cc1`, the growth is 27.2% in experiment [1]; 49.6% in experiment [2]; -41.5% (active) in experiment [3]; 22.4% in experiment [4]; 18.9% in experiment [5]; 19.4% in experiment [6]. Moreover, the results for the growth in experiment [7] and in experiment [8] were 58% and 27.9%, respectively.

On to `COC12C=C/C(=C(/C(=O)OCc3ccncn3)C(=O)CCCCCCCCC3(OC)C=C/C(=C(/C(=O)OCc4ccncn4)C(=O)CCCCCCCC1)O3)O2`, for which the growth in experiment [1] is 25.3%; in experiment [2], -27.1% (active); in experiment [3], -34.4% (active); in experiment [4], 12.9%; in experiment [5] it was 5.92% (active); in experiment [6] it was -50.9% (active). Moreover, the growth in experiment [7] is -85.1% (active); in experiment [8] it was -75.9% (active).
